“And” between values parts separate entries of the source, which are not always exact repeats. Equal entries are not always repeated. Records with an inconclusive call do not appear. The source made the active and inactive calls. Calls follow the shape of the dose curve; as a rule, active = well fitted curve in the direction sought with a large enough effect; inconclusive = small, poorly fitted or top-dose-only effect, or another doubt; inactive = no such curve, though single readings can be large; an effect the other way counts as inactive or inconclusive.
What was measured:
[1] = target: Cytochrome P450 3A7 (Homo sapiens) (UniProt P24462); assay: Cytochrome P450 family 3 subfamily A member 7 (CYP3A7) small molecule antagonists: luciferase biochemical qHTS assay (AID 1963596); also: % is scaled to controls: 0 for no effect and ±100 for the full control effect; nearly all actives have a fitted effect of over 40% in size
Chain of Cytochrome P450 3A7 (Homo sapiens) (P24462 whole entry, looked up): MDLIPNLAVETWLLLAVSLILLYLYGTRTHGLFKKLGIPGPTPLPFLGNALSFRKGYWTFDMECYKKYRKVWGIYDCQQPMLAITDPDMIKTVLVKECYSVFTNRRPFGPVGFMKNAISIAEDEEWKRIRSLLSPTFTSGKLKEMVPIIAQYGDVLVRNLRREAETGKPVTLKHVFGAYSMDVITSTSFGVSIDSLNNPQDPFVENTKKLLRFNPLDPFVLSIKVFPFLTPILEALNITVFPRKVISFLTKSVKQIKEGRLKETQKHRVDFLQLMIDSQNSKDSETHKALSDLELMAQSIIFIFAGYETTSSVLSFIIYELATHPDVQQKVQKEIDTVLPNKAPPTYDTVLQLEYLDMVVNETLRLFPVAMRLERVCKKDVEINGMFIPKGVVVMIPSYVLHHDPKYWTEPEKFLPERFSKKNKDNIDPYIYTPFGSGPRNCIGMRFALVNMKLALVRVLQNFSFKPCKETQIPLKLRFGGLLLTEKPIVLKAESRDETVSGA
In short: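 P450-Glo luminescent assay: CYP3A7 enzyme converts a proluciferin substrate to luciferin, detected by luciferase reagent; light proportional to activity. Compounds in DMSO preincubated 10 min with enzyme-substrate mix at room temperature, then NADPH regeneration added for 1 h.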

[2] = Viability qHTS for spleen associated tyrosine kinase inhibitor (SYKi) naive MV4-11 cells (AID 1963823); also: nearly all actives have a fitted effect of over 40% in size
In short: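 CellTiter-Glo luminescence, 10 min room-temperature incubation, gave viability. Cells: naive MV4-11 (500/well), treated 72 hr at 37 C, 5% CO2.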

[3] = Viability qHTS for spleen associated tyrosine kinase inhibitor (SYKi) drug resistant MV4-11 cells (AID 1963824); also: nearly all actives have a fitted effect of over 35% in size
In short: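 CellTiter-Glo luminescence, read 10 min after reagent addition, reports viability after a 72 hr compound exposure. Cells are an MV4-11 line made resistant to SYK inhibition, seeded at 500 per well onto compound-containing plates.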

[4] = Cellular viability qHTS for adrenocortical cancer (ACC) cell line SW-13 (AID 1963989); conditions: SW-13 ACC cells viability, CellTiter-Glo, 48 h; activity (max response): active compounds read low;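 also: cells grown in serum-free medium with ITS supplement; % is scaled to controls: 0 for no effect and ±100 for the full control effect; nearly all actives have a fitted effect of over 65% in size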
In short: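 Viability was read as CellTiter-Glo luminescence after 48 h compound treatment (up to 46 uM final) of SW-13 cells grown serum-free; titration curves were fit with a four-parameter logistic model to give IC50 and efficacy.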

[5] = Cellular viability qHTS for adrenocortical cancer (ACC) cell line NCI-H295R (AID 1963990);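 also: 0% = DMSO only wells and -100% = full killing with cytotoxic reference compound; nearly all actives have a fitted effect of over 60% in size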
In short: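 CellTiter-Glo ATP luminescence, read 48 h after compound addition, measured viability of NCI-H295R adrenocortical cells grown serum-free with ITS. Final concentrations spanned up to 46 uM. Data normalized to DMSO and doxorubicin, fitted for IC50 and maximal response.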

C=CCc1ccc(O)c(OC)c1
inactive: Potency [1] | Potency [2] | Potency [3] | activity (max response) [4] 6.59% | Potency [5]

NC[C@H]1O[C@H](O[C@H]2[C@H](O)[C@@H](O[C@H]3O[C@H](CO)[C@@H](O)[C@H](N)[C@H]3O)[C@H](N)C[C@@H]2N)[C@H](N)[C@@H](O)[C@@H]1O
inactive: Potency [1] | Potency [2] | Potency [3] | activity (max response) [4] -3.44% | Potency [5]

CCCNC(C)C(=O)Nc1ccccc1C (stereo not given)
inactive: Potency [1] | Potency [2] | Potency [3] | activity (max response) [4] 8.91% | Potency [5]

CCCCCCCC/C=C\CCCCCCCCN
inactive: Potency [1] | Potency [2] | Potency [3] | activity (max response) [4] 7.78% | Potency [5]

NC(CS)C(=O)O (stereo not given)
inactive: Potency [1] | Potency [2] | Potency [3] | activity (max response) [4] 12.6% | Potency [5]

Cc1cccc(C)c1NC(=O)CN1CCCCCC1
inactive: Potency [1] | Potency [2] | Potency [3] | activity (max response) [4] 6.22% | Potency [5]

CO/N=C(/C(=O)N[C@@H]1C(=O)N2C(C(=O)[O-])=C(C[n+]3ccn4ncccc43)CS[C@H]12)c1nsc(N)n1
inactive: Potency [1] | Potency [2] | Potency [3] | activity (max response) [4] -7.2% | Potency [5]

O=C1O[C@H](CO)[C@@H](O)[C@H](O)[C@H]1O
inactive: Potency [1] | Potency [2] | Potency [3] | activity (max response) [4] 5.91% | Potency [5]

CC(=O)Nc1nnc(S(N)(=O)=O)s1
inactive: Potency [1] | Potency [2] | Potency [3] | activity (max response) [4] 5.04% | Potency [5]

N[C@@H](CSSC[C@H](N)C(=O)O)C(=O)O
inactive: activity change, negative = inhibition [1] 0.172% [at 0.91 µM] | viability (% of control) [2] 68.4% [at 0.588 µM] | viability, % of control [3] 76.8% [at 0.588 µM] | activity (max response) [4] 5.04% | activity change, negative = viability loss [5] -0.603% [at 0.587 µM]

Cc1cccc(C)c1NC(=O)c1ccccc1C(=O)O
inactive: Potency [1] | Potency [2] | Potency [3] | activity (max response) [4] 8.06% | Potency [5]

Nc1c[n+](N2CCOCC2)no1
inactive: Potency [1] | Potency [2] | Potency [3] | activity (max response) [4] -4.73% | Potency [5]

Cn1c([N+](=O)[O-])cnc1COC(N)=O
inactive: Potency [1] | Potency [2] | Potency [3] | activity (max response) [4] -4.89% | Potency [5]

COC(=O)c1cc(Cl)ccc1OC
inactive: Potency [1] | Potency [2] | Potency [3] | activity (max response) [4] -2.06% | Potency [5]

Cc1cccc(C)c1NC(=O)CC12CCCN1CCC2
inactive: Potency [1] | Potency [2] | Potency [3] | activity (max response) [4] 1.71% | Potency [5]

CCOC(=O)c1ccc(OCCN2C[C@H](O)[C@@H](O)[C@H](O)[C@H]2CO)cc1
inactive: Potency [1] | Potency [2] | Potency [3] | activity (max response) [4] -1.86% | Potency [5]

CC(=O)Oc1ccc(C)cc1
inactive: Potency [1] | Potency [2] | Potency [3] | activity (max response) [4] 6.29% | Potency [5]

O=C1NC(=O)[C@@]2(CCOc3ccc(F)cc32)N1
inactive: Potency [1] | Potency [2] | Potency [3] | activity (max response) [4] 3.16% | Potency [5]

COc1ccc2c(c1)CCCC2=O
inactive: Potency [1] | Potency [2] | Potency [3] | activity (max response) [4] 14.4% | Potency [5]

O=C(O)c1ccccc1S
inactive: Potency [1] | Potency [2] | Potency [3] | activity (max response) [4] 5.53% | Potency [5]

CCN1CCN(c2cc3c(cc2F)c(=O)c(C(=O)O)cn3C2CC2)CC1
inactive: Potency [1] | Potency [2] | Potency [3] | activity (max response) [4] 2.41% | Potency [5]

C[N+](C)(C)CCCCCCCCCC[N+](C)(C)C
inactive: Potency [1] | Potency [2] | Potency [3] | activity (max response) [4] 14.5% | Potency [5]

CCc1cccc2c(CCO)c[nH]c12
inactive: Potency [1] | Potency [2] | Potency [3] | activity (max response) [4] 12.9% | Potency [5]

CCOc1ccccc1OCC1CNCCO1 (stereo not given)
inactive: Potency [1] | Potency [2] | Potency [3] | activity (max response) [4] -0.481% | Potency [5]

CC(C)(Oc1ccc(C2CC2(Cl)Cl)cc1)C(=O)O (stereo not given)
inactive: Potency [1] | Potency [2] | Potency [3] | activity (max response) [4] 13.8% and -14.2% | Potency [5]

O=c1cc[nH]c(=O)[nH]1
inactive: Potency [1] | Potency [2] | Potency [3] | activity (max response) [4] 7.94% | Potency [5]

Cc1coc2ccccc2c1=O
inactive: Potency [1] | Potency [2] | Potency [3] | activity (max response) [4] 19.3% | Potency [5]

O=C(O)CCNC(=O)c1ccccc1
inactive: Potency [1] | Potency [2] | Potency [3] | activity (max response) [4] 1.23% | Potency [5]

C[n+]1ccccc1/C=N/O
inactive: Potency [1] | Potency [2] | Potency [3] | activity (max response) [4] 3.67% | Potency [5]

From PubChem BioAssay (NCATS)
